Activity calls are given as the source filed them. Rule for the calls: active = hit-call score of the fitted dose curve at least 0.9, where 1 is the maximum; inactive = score below 0.9.
Legend:
[1] = read-out: Vascular cell adhesion molecule 1 (VCAM1), VCAM1 (gene 7412); assay: BSK_4H_VCAM1: BioMAP Diversity Plus: 4H Assay for Vascular cell adhesion molecule 1 (VCAM1) Biomarker Activity (AID 2283033); conditions: primary human endothelial cells (HUVEC); actives raise or lower the signal
In short: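 Endpoint derived from bidirectional fitting against DMSO controls of VCAM-1 ELISA signal in umbilical vein endothelial cells sampled at 24 h following treatment.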

[2] = read-out: Interferon-gamma inducible Protein 10 (IP10), CXCL10 (gene 3627); assay: BSK_BE3C_IP10: BioMAP Diversity Plus: BE3C Assay for Interferon-gamma inducible Protein 10 (IP10) Biomarker Activity (AID 2283034); conditions: primary human bronchial epithelial cells; actives raise or lower the signal
In short: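 Using primary human bronchial epithelial cultures, the assay captures IP-10 by ELISA one day (24 h) after exposure. Parallel SRB staining of total protein flags overt cytotoxicity. Fits run bidirectionally relative to DMSO.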

[3] = read-out: Monokine induced gamma interferon (MIG), CXCL9 (gene 4283); assay: BSK_BE3C_MIG: BioMAP Diversity Plus: BE3C Assay for Monokine induced gamma interferon (MIG) Biomarker Activity (AID 2283035); conditions: primary human bronchial epithelial cells; actives raise or lower the signal
In short: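 MIG level was determined by ELISA after 24 h chemical treatment of primary human bronchial epithelial cells. Values were fitted bidirectionally with DMSO as the negative control and activity baseline.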

[4] = read-out: Transforming growth factor beta 1 (TGFb1), TGFB1 (gene 7040); assay: BSK_BE3C_TGFb1: BioMAP Diversity Plus: BE3C Assay for Transforming growth factor beta 1 (TGFb1) Biomarker Activity (AID 2283036); conditions: primary human bronchial epithelial cells; actives raise or lower the signal
In short: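 In this human primary bronchial epithelial system, an ELISA quantified TGF-b1 one day after dosing. Endpoint changes in either direction were fitted relative to DMSO.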

[5] = read-out: Plasminogen activator inhibitor-1 (PAI1), SERPINE1 (gene 5054); assay: BSK_BE3C_PAI1: BioMAP Diversity Plus: BE3C Assay for Plasminogen activator inhibitor-1 (PAI1) Biomarker Activity (AID 2283037); conditions: primary human bronchial epithelial cells; actives raise or lower the signal
In short: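 PAI-1 biomarker levels in treated human bronchial epithelial cells are determined by ELISA at 24 h. Both increases and decreases relative to DMSO are fitted.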

[6] = read-out: urokinase plasminogen activator (uPA), PLAU (gene 5328); assay: BSK_BE3C_uPA: BioMAP Diversity Plus: BE3C Assay for urokinase plasminogen activator (uPA) Biomarker Activity (AID 2283038); conditions: primary human bronchial epithelial cells; actives raise or lower the signal
In short: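 Primary human bronchial epithelial cells, uPA measured by ELISA 24 h after dosing. Bidirectional change relative to DMSO; cytotoxicity checked in parallel cultures by sulforhodamine B total-protein staining.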

[7] = read-out: Urokinase-type plasminogen activator receptor (uPAR), PLAUR (gene 5329); assay: BSK_BE3C_uPAR: BioMAP Diversity Plus: BE3C Assay for Urokinase-type plasminogen activator receptor (uPAR) Biomarker Activity (AID 2283039); conditions: primary human bronchial epithelial cells; actives raise or lower the signal
In short: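 A uPAR ELISA serves as the readout, taken 24 h after treating primary human bronchial epithelial cells. Responses in either direction are fitted against DMSO, which defines baseline activity.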

[8] = read-out: Interleukin-6 (IL6), IL6 (gene 3569); assay: BSK_CASM3C_IL6: BioMAP Diversity Plus: CASM3C Assay for Interleukin-6 (IL6) Biomarker Activity for (AID 2283040); conditions: primary human coronary artery smooth muscle cells; actives raise or lower the signal
[9] = read-out: Tissue plasminogen activator (tPA), PLAT (gene 5327); assay: BSK_BE3C_tPA: BioMAP Diversity Plus: BE3C Assay for Tissue plasminogen activator (tPA) Biomarker Activity (AID 2283041); conditions: primary human bronchial epithelial cells; actives raise or lower the signal
In short: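 Bidirectional curve fitting relative to DMSO defined activity, with tPA detected by ELISA in chemically treated human bronchial epithelial primary cells at 24 hours.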

[10] = read-out: Interleukin-8 (IL8), CXCL8 (gene 3576); assay: BSK_CASM3C_IL8: BioMAP Diversity Plus: CASM3C Assay for Interleukin-8 (IL8) Biomarker Activity (AID 2283042); conditions: primary human coronary artery smooth muscle cells; actives raise or lower the signal;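 note: IL-8 protein level quantified by ELISA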
[11] = read-out: Human Leukocyte Antigen - DR isotype (HLADR), HLA-DRA (gene 3122); assay: BSK_CASM3C_HLADR: BioMAP Diversity Plus: CASM3C Assay for Human Leukocyte Antigen - DR isotype (HLADR) Biomarker Activity (AID 2283043); conditions: primary human coronary artery smooth muscle cells; actives raise or lower the signal;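 note: cell-surface HLA-DR protein level quantified by ELISA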
[12] = read-out: Macrophage colony-stimulating factor (MCSF), CSF1 (gene 1435); assay: BSK_CASM3C_MCSF: BioMAP Diversity Plus: CASM3C Assay for Macrophage colony-stimulating factor (MCSF) Biomarker Activity (AID 2283044); conditions: primary human coronary artery smooth muscle cells; actives raise or lower the signal;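 note: M-CSF protein amount quantified by ELISA after 24 h exposure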
[13] = read-out: Low-density lipoprotein receptor (LDLR), LDLR (gene 3949); assay: BSK_CASM3C_LDLR: BioMAP Diversity Plus: CASM3C Assay for Low-density lipoprotein receptor (LDLR) Biomarker Activity (AID 2283045); conditions: primary human coronary artery smooth muscle cells; actives raise or lower the signal;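 note: LDLR protein level on the cell surface quantified by ELISA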
[14] = read-out: Monocyte Chemoattractant Protein-1 (MCP1), CCL2 (gene 6347); assay: BSK_CASM3C_MCP1: BioMAP Diversity Plus: CASM3C Assay for Monocyte Chemoattractant Protein-1 (MCP1) Biomarker Activity (AID 2283046); conditions: primary human coronary artery smooth muscle cells; actives raise or lower the signal;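 note: MCP-1 level quantified by ELISA 24 h after dosing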
[15] = BSK_CASM3C_Proliferation: Cell Proliferation Assessment in the BioMAP Diversity Plus: CASM3C Assay (AID 2283047); conditions: primary human coronary artery smooth muscle cells;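 note: sulforhodamine B total protein stain as relative cell number at 560 nm; sub-confluent cells exposed 48 h before staining; fitted both ways against DMSO so gain or loss of cell number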
[16] = read-out: Monokine induced gamma interferon (MIG), CXCL9 (gene 4283); assay: BSK_CASM3C_MIG: BioMAP Diversity Plus: CASM3C Assay for Monokine induced gamma interferon (MIG) Biomarker Activity (AID 2283048); conditions: primary human coronary artery smooth muscle cells; actives raise or lower the signal;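 note: MIG protein level measured by ELISA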
[17] = read-out: serum amyloid A (SAA), SAA1 (gene 6288); assay: BSK_CASM3C_SAA: BioMAP Diversity Plus: CASM3C Assay for serum amyloid A (SAA) Biomarker Activity (AID 2283049); conditions: primary human coronary artery smooth muscle cells; actives raise or lower the signal;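 note: SAA protein level quantified by ELISA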
[18] = BSK_CASM3C_SRB: Viability Assessment in the BioMAP Diversity Plus: CASM3C Assay (AID 2283050); conditions: primary human coronary artery smooth muscle cells;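 note: cells exposed to compound for 24 h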
[19] = read-out: Thrombomodulin, THBD (gene 7056); assay: BSK_CASM3C_Thrombomodulin: BioMAP Diversity Plus: CASM3C Assay for Thrombomodulin Biomarker Activity (AID 2283051); conditions: primary human coronary artery smooth muscle cells; actives raise or lower the signal;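 note: thrombomodulin protein level measured by ELISA 24 h after dosing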
[20] = read-out: Tissue Factor, F3 (gene 2152); assay: BSK_CASM3C_TissueFactor: BioMAP Diversity Plus: CASM3C Assay for Tissue Factor Biomarker Activity (AID 2283052); conditions: primary human coronary artery smooth muscle cells; actives raise or lower the signal;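 note: cell surface tissue factor protein level read by ELISA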

Measured: AC50

C=CCc1ccc(OC)c(OC)c1
inactive: all assays above

CC(C)(C)c1ccccc1
inactive: all assays above

Cn1cnc2c1c(=O)[nH]c(=O)n2C
inactive: all assays above

Nc1nc(Cl)nc2c1ncn2[C@H]1C[C@H](O)[C@@H](CO)O1
active: [15] 0.54 µM
inactive: all other assays above

O=C(NS(=O)(=O)/C=C/c1cccs1)c1ccc(F)cc1Br
active: [2] 32.6 µM | [15] 5.22 µM | [20] 0.061 µM
inactive: all other assays above

Nc1nc(=S)c2[nH]cnc2[nH]1
active: [13] 3.72 µM | [15] 4.67 µM
not listed: [1]
inactive: all other assays above

CCc1cc(C2=C(C(=O)O)N(c3ccccc3C(F)(F)F)S(=O)(=O)c3ccccc32)cc2c1OCO2
active: [11] 9.8 µM | [12] 19.8 µM | [13] 7.18 µM
inactive: all other assays above

c1ccc2occc2c1
inactive: all assays above

CCCCC(CC)COC(=O)CCCCCCCC(=O)OCC(CC)CCCC (stereo not given)
inactive: all assays above

CC(=O)S[C@H](C(=O)N[C@H]1Cc2ccccc2[C@H]2CCC[C@@H](C(=O)O)N2C1=O)C(C)C
active: [11] 3.97 µM
inactive: all other assays above

O=C1OC(c2ccc(O)cc2)(c2ccc(O)cc2)c2ccccc21
active: [1] 30.8 µM | [3] 7.79 µM | [15] 28.2 µM
not listed: [2] | [10]
inactive: all other assays above

NCCOCCOCCN
inactive: all assays above

CN(C)CCCN1c2ccccc2Sc2ccc(Cl)cc21
inactive: [8] | [10] | [16] | [17] | [20]
active: [1] 17.8 µM | [2] 30.5 µM | [3] 38.4 µM | [4] 32.1 µM | [5] 31.9 µM | [6] 36.4 µM | [7] 29.4 µM | [9] 32.1 µM | [11] 27.7 µM | [12] 11.2 µM | [13] 5.41 µM | [14] 20 µM | [15] 28 µM | [18] 28.5 µM | [19] 15 µM

CCC(C)N(C)C(=O)c1cc2ccccc2c(-c2ccccc2Cl)n1 (stereo not given)
inactive: all assays above

Cc1cc(Cc2ccc(N)c(C)c2)ccc1N
not listed: [17]
inactive: all other assays above

CN(C)CCCN(C)CCCN(C)C
inactive: all assays above

CC(=O)OCC(COC(C)=O)OC(C)=O
inactive: all assays above

Cc1ccc(-c2cc(C(F)(F)F)nn2-c2ccc(S(N)(=O)=O)cc2)cc1
active: [1] 32.7 µM | [2] 30.6 µM | [3] 39.1 µM | [4] 20 µM | [5] 36.6 µM | [6] 35.9 µM | [7] 31.6 µM | [8] 32.9 µM | [9] 18.6 µM | [10] 32.7 µM | [11] 32.4 µM | [13] 22.5 µM | [14] 31.5 µM | [15] 30.8 µM | [16] 31 µM | [17] 31.2 µM | [18] 33.9 µM | [19] 4.85 µM | [20] 36.7 µM

Cc1cc(SC2=C(O)C[C@@](CCc3ccc(N)cc3)(C(C)C)OC2=O)c(C(C)(C)C)cc1CO
inactive: all assays above

CCCCCCCCCCCCCCCCO
inactive: all assays above

CC(N)=O
inactive: all assays above

CC(C)c1cccc(C(C)C)c1
inactive: all assays above

O=C(O)c1cccnc1
inactive: all assays above

CC(=O)O[C@]1(C(C)=O)CC[C@H]2[C@@H]3C=C(Cl)C4=CC(=O)[C@@H]5C[C@@H]5[C@]4(C)[C@H]3CC[C@@]21C
active: [2] 33.4 µM | [3] 31 µM | [4] 31.5 µM | [5] 20 µM | [6] 38.2 µM | [7] 32.4 µM | [9] 34.9 µM
not listed: [17]
inactive: all other assays above

NC(=Nc1ccccc1)Nc1ccccc1
active: [12] 3.97 µM
inactive: all other assays above

O=[Si]=O
inactive: all assays above

O=C(O)c1[nH]n(-c2ccc(S(=O)(=O)O)cc2)c(=O)c1N=Nc1ccc(S(=O)(=O)O)cc1
inactive: all assays above

COC(=O)[C@H]1[C@H]2C[C@@H]3c4[nH]c5cc(OC)ccc5c4CCN3C[C@H]2C[C@@H](OC(=O)c2cc(OC)c(OC)c(OC)c2)[C@@H]1OC
active: [1] 8.36 µM | [13] 8.87 µM | [15] 21.3 µM | [19] 16.9 µM
not listed: [2] | [4] | [6]
inactive: all other assays above

O=Cc1ccccc1C=O
not listed: [8]
inactive: all other assays above

CC(=O)CC(c1ccccc1)c1c(O)c2ccccc2oc1=O (stereo not given)
inactive: all assays above

NC1CCCCC1
inactive: all assays above

COC(=O)CCC(=O)OC
inactive: all assays above

O=C1O[C@H]([C@H](O)CO)C(O)=C1O
inactive: all assays above

CCCCOC(=O)CCCCC(=O)OCCCC
inactive: all assays above

O=C(O)CN(CC(=O)O)CC(=O)O
inactive: all assays above

— PubChem BioAssay (EPA / NIEHS)
